Many of the other results were omitted from the sample, so hits are more common in it than they were.
PTK2B oligo ant – antagonists of Pyk2 self-association, primary screen, Q293 cells, FERM NanoBiT luminescence, HTS. Protein-tyrosine kinase 2-beta (Homo sapiens), Q14289. hits give low values. z-score (the deposit names both 25 µM and 10 µM). actives 0.83% (n = 99,000). AID 1347419, 2020;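 active means Z-score of -3 or lower, scaled per plate to the spread of control and sample wells; inactive means z-score above -3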;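 further: negative z-score means lost luminescence so less FERM oligomerization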
CD11b adhes enh – enhancers of CD11b/CD18 adhesion to fibrinogen, primary screen, K562 cells, luminescence; ATPlite luminescence; actives 0.07% (n = 93,000); Integrin beta-2 (Homo sapiens) + Integrin alpha-M (Homo sapiens), P05107+P11215; activation, % at 10 µM;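 active means 10 µM primary screen giving 50% or more activity, confirmed by 40% or more on retest at that dose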
hDAT+cocaine – changed hDAT dopamine uptake under cocaine IC80, either direction, primary screen, cocaine antagonist project, cell-based, LLC-PK1 hDAT, [14C]-dopamine uptake, MLSMR. Sodium-dependent dopamine transporter (Homo sapiens), Q01959. LLC-PK1 hDAT cells, [14C]-dopamine uptake with cocaine IC80; actives deviate in either direction. B-score at 10 µM. actives 1.3% (n = 110,000). AID 449768, 2010;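 active means Z score or B-score, a plate-position-corrected score, falls beyond the plate's 99.7% confidence bounds, in either direction; inactive means both scores lie inside the 99.7% bounds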;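 further: scored against the spread of the other compound wells on the same plate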
D1 mod – D1 CRE-luciferase signal change, two-sided – cell-based, HEK293 D1, dopamine EC30, D1 allosteric modulator project, primary screen | D(1A) dopamine receptor (Homo sapiens), P21728 | AID 641, 2007 | B-score at 10 µM | actives 5.9% (n = 58,000) | dopamine EC30 potentiation; actives deviate in either direction;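 active means luminescence count or its row- and column-corrected plate score outside the 99.7% band of the plate's sample wells, on either side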
FAK blocker – FAK kinase inhibitors, primary screen, biochemical; Focal adhesion kinase 1 (Homo sapiens), Q05397; biochemical FAK kinase activity assay; inhibition, %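 (tested at 7 µM)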; actives 0.84% (n = 97,000); AID 727, 2007; in the data active means inhibition above about 19%;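 further: 0% = DMSO and 100% = reference compound high control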
CD11b adhes inh – inhibitors of CD11b/CD18 adhesion to fibrinogen, primary screen, K562 cells, luminescence | ATPlite luminescence; Mn2+ added to activate the integrin | inhibition, % at 10 µM | actives 0.54% (n = 93,000);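 active means primary inhibition of 50% or more at 10 µM, then 40% or more on retest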
* marks the source's active call; other numbers are inactive results; / = no result given.

SMILES	PTK2B oligo ant	CD11b adhes enh	hDAT+cocaine	D1 mod	FAK blocker	CD11b adhes inh
Cc1oc2c(c1C(=O)N1CCC(C)CC1)C(=O)c1ccccc1C2=O	/	/	-1.5	/	/	/
CN(C)c1ccc(/C=[N+](\[O-])C2SC(=S)N(C)C2(C)C)cc1 (configuration not stated)	-0.07	2	-0.48	-0.57	0	2
CCCCOC(=O)n1c(SCC(=O)N(C)C)nc2ccccc21	0.92	-4	0.76	-7.3*	7	10
O=C(Cn1c(=O)oc2ccccc21)c1ccccc1	-0.19	2	-0.78	-2.6*	-1	-6
COc1ccc(-c2nnc3n2N=C(c2ccccc2)CS3)cc1OC	/	0	/	1.6	/	-3
CC(=O)N1CCN(c2ccccc2NC(=O)COc2cc(C)ccc2C(C)C)CC1	-2.7	17	-0.39	-5.3*	-1	-2
CCN(CC)S(=O)(=O)c1ccc(C(=O)Nc2cccc(C)c2)cc1	-0.63	-1	0.64	/	0	0
Cc1nc2sc3c(NCc4ccco4)ncnc3c2c2c1COC(C)(C)C2	-1.4	/	0.43	/	14	/
COc1cccc(-c2cc(C(=O)N3CCCCCC3)no2)c1	/	0	2.4	-4.9*	-9	23
Cc1ccc(Sc2oc(/C=N/n3cnnc3)cc2Br)cc1	-0.48	-4	-0.59	0.36	-1	4
COc1cc(CN(C)Cc2ccccc2)cc(OC)c1O	-0.31	-10	-0.31	/	0	87*
Cc1cccc(N2C(=O)C(Oc3ccc(Cl)cc3Cl)C2C=O)c1C (configuration not stated)	-1.9	/	/	/	/	/
CN1CCN(CCCNC(=O)c2cc3c(-c4ccc(Cl)cc4)nn(C)c3s2)CC1	/	20	0.44	-2*	-7	8
Brc1cnc(N2CCOCC2)nc1N1CCCCC1	0.53	3	-0.14	0.99	0	-22
Cc1noc(NS(=O)(=O)c2ccc(NC(=O)c3ccoc3C)cc2)c1C	0.39	-6	1.1	-0.44	-1	-2
CC(C)C(=O)N1CCC(CN=Cc2c(O)n(C3CCCCC3)c(=O)n(C3CCCCC3)c2=O)CC1	-2.6	-3	3.2*	0.093	-1	9
Cc1ccc(N)cc1CN1CCCC1=O	-0.1	1	-1.9*	-0.092	/	-14
CCc1ccccc1S(=O)(=O)Cc1ccc(C(=O)N2CCN(c3ccccc3OC)CC2)o1	/	7	1.8	-2.4*	5	6
O=C(Cc1ccccc1)Nc1nc2ccccc2[nH]1	0.35	-3	0.52	-5.5*	4	-5
Cc1cc(C)c(O)c(-c2cc(C(=O)Nc3ccc(S(=O)(=O)N4CCOCC4)cc3)[nH]n2)c1	-3.2*	0	-0.086	0.78	-2	9
CCc1ccccc1OCCCCN1CCCC1	-1.1	1	-1.2	-3.1*	-8	-26
Cc1cccc(NC(=S)NN2CCN(C)CC2)c1	1.5	0	0.08	/	-4	-6
COC(=O)CC(=O)Cc1nc(N)nc(Nc2ccc(C)c(C)c2)n1	-0.15	/	0.46	-5.4*	/	/
CC(C)C(=O)OCCN=C1NS(=O)(=O)c2ccccc21	0.51	1	-1.2	/	1	-34
Cn1c(SCc2ccc(Cl)cc2)nc(C(F)(F)F)cc1=O	-1.3	-1	-0.1	/	2	-2
CCOC(=O)N1c2ccccc2C=CC1OCC (configuration not stated)	/	/	-0.069	/	/	/
O=[n+]1c2c(n([O-])c3cc(Cl)ccc31)CCCC2	0.01	/	0.97*	/	-2	/
O=C(O)c1cccc(CSc2nc(-c3ccc(Cl)cc3)cc(C(F)(F)F)n2)c1	-0.88	-3	3*	/	4	75*
CCOC(=O)c1ccccc1NC(=O)c1c(F)c(F)c(F)c(F)c1F	0.06	-1	-0.87	0.36	5	5
Cc1ccc(NC(=O)C2(c3cccs3)CCOCC2)cc1C	/	1	/	/	/	-6
